Experimental data as given in PubChem BioAssay (Tox21).
Records with an inconclusive call do not appear. Active and inactive are the calls of the source. Unless noted, calls follow the shape of the dose curve; as a rule, active = well fitted curve in the direction sought with a large enough effect in the repeat runs; inconclusive = weak or mixed curves; inactive = no such curve, though single readings can be large; an effect the other way counts as inactive or inconclusive.

What was measured:
[1] = qHTS assay for small molecule disruptors of the mitochondrial membrane potential (AID 720635); also: potency is read from the fitted curve at half-maximal effect
Procedure, shortened: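 Mitochondrial membrane potential tracked with Mito-MPS dye, red aggregates (ex 540/em 590 nm) against green monomers (ex 490/em 535 nm). Compound treatment 1 hr at 37C, dye 30 min in HepG2.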

[2] = qHTS assay to test for compound auto fluorescence at 535 nm (green) in HepG2 cells (AID 720675)
[3] = qHTS assay to test for compound auto fluorescence at 460 nm (blue) in HEK293 cell free culture (AID 720681)
Procedure, shortened: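 Blue fluorescence (Ex 405/Em 460 nm, triamterene-equivalent) was read immediately after pin transfer of compound or DMSO into medium (DMEM, 10% FBS) without cells.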

[4] = qHTS assay to test for compound auto fluorescence at 535 nm (green) in HepG2 cell free culture (AID 720686)
[5] = biological target: Glucocorticoid receptor (Homo sapiens) (UniProt P04150); experiment: qHTS assay to identify small molecule agonists of the glucocorticoid receptor (GR) signaling pathway (AID 720691; active = well fitted activation curve with a large enough effect in the signal ratio in the repeat runs, not every such curve was filed as active; the % refers to the signal ratio)
Sequence of Glucocorticoid receptor (Homo sapiens) (P04150 whole entry, looked up): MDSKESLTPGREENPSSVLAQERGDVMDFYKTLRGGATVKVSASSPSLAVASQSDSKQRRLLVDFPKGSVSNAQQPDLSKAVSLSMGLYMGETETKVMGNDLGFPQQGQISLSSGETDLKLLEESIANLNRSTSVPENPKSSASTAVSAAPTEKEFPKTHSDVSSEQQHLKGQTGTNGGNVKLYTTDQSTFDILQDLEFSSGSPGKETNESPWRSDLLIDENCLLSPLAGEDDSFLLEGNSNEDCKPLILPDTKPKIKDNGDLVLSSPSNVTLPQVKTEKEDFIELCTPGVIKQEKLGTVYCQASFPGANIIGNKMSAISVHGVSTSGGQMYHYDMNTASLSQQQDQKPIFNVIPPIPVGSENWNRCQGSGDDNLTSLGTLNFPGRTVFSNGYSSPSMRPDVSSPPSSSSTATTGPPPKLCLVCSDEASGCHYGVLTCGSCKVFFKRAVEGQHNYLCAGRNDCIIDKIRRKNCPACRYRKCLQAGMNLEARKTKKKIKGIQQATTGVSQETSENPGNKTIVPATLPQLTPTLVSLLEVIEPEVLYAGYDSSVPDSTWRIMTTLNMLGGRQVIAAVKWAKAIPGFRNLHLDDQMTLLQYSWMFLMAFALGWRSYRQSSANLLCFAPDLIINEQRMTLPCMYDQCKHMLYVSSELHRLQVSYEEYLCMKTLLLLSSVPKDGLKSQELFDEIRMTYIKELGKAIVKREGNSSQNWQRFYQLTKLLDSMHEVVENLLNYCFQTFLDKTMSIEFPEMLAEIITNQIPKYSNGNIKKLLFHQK
Procedure, shortened: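 GR-bla HeLa cells carrying a GRE-driven beta-lactamase reporter, exposed to compounds for 18 h at 37 C. Reporter activation read as fluorescence after 2 h with LiveBLAzer B/G FRET substrate at room temperature.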

[6] = qHTS assay to identify small molecule antagonists of the glucocorticoid receptor (GR) signaling pathway - cell viability counter screen (AID 720693); also: nearly all actives have a fitted effect of over 55% in size; also: potency is read from the fitted curve at half-maximal effect
[7] = qHTS assay for identifying genotoxic compounds that show differential cytotoxicity against isogenic chicken DT40 cell lines with known DNA damage response pathways - wild type cell line (AID 743012); also: nearly all actives have a fitted effect of over 60% in size; also: potency is read from the fitted curve at half-maximal effect
Procedure, shortened: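 Wild-type DT40 cells (300/well) exposed to compounds for 40 hours at 37 C/5% CO2. Viability read by CellTiter-Glo luminescence after 30 min at room temperature.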

[8] = qHTS assay for identifying genotoxic compounds that show differential cytotoxicity against isogenic chicken DT40 cell lines with known DNA damage response pathways - Rev3 mutant cell line (AID 743014); also: nearly all actives have a fitted effect of over 55% in size; also: potency is read from the fitted curve at half-maximal effect
[9] = qHTS assay to identify small molecule antagonists of the androgen receptor (AR) signaling pathway - cell viability counter screen (AID 743033; also: nearly all actives have a fitted effect of over 45% in size; also: potency is read from the fitted curve at half-maximal effect)
[10] = qHTS assay to identify small molecule antagonists of the thyroid receptor (TR) signaling pathway - cell viability counter screen (AID 743064); also: nearly all actives have a fitted effect of over 50% in size; also: potency is read from the fitted curve at half-maximal effect
Procedure, shortened: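 In rat pituitary GH3.TRE-Luc reporter cells co-exposed to compound and 1 nM T3 for 23.5 h, cytotoxicity was assessed with CellTiter-Fluor in the same wells, read by fluorescence.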

[11] = qHTS assay to identify small molecule antagonists of the thyroid receptor (TR) signaling pathway (AID 743065); also: nearly all actives have a fitted effect of over 55% in size; also: potency is read from the fitted curve at half-maximal effect
Procedure, shortened: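 Antagonism measured as loss of luciferase signal in GH3 cells stably carrying a TRE-luciferase reporter, co-treated with compound and T3 (1 nM final) for 23.5 h at 37 C. Viability was read in the same well by CellTiter-Fluor.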

[12] = tested on: thyroid hormone receptor (rat, GH3 cells); experiment: qHTS assay to identify small molecule agonists of the thyroid receptor (TR) signaling pathway (AID 743066; calls by dose curve)
[13] = qHTS assay to identify small molecule that activate the aryl hydrocarbon receptor (AhR) signaling pathway - cell viability counter screen (AID 743086); also: nearly all actives have a fitted effect of over 45% in size; also: potency is read from the fitted curve at half-maximal effect
Procedure, shortened: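 Cytotoxicity counter screen: CellTiter-Fluor signal (30 min, 37 C) in 4000 HepG2 cells/well carrying the DRE-luciferase reporter, following 24 h compound exposure at 37 C.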

[14] = qHTS assay to identify small molecule antagonists of the androgen receptor (AR) signaling pathway using the MDA cell line - cell viability counter screen (AID 743041; also: nearly all actives have a fitted effect of over 45% in size)
Procedure, shortened: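 R1881-driven MDA-kb2 AR-luc cells, 3,000/well, were dosed with library compounds for 16 h; cell health came from CellTiter-Fluor fluorescence in the reporter wells.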

[15] = qHTS assay to identify small molecule antagonists of the estrogen receptor alpha (ER-alpha) signaling pathway - cell viability counter screen (AID 743074; calls by dose curve;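 also: HEK293 cells carrying ER-alpha-UAS-bla reporter stimulated with 17beta-estradiol; nearly all actives have a fitted effect of over 45% in size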)
[16] = biological target: Estrogen receptor (Homo sapiens) (UniProt P03372); experiment: qHTS assay to identify small molecule agonists of the estrogen receptor alpha (ER-alpha) signaling pathway (AID 743075; calls by dose curve;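 also: HEK293 GripTite cells with ER-alpha and UAS-driven beta-lactamase reporter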)
Sequence of Estrogen receptor (Homo sapiens) (P03372 whole entry, looked up): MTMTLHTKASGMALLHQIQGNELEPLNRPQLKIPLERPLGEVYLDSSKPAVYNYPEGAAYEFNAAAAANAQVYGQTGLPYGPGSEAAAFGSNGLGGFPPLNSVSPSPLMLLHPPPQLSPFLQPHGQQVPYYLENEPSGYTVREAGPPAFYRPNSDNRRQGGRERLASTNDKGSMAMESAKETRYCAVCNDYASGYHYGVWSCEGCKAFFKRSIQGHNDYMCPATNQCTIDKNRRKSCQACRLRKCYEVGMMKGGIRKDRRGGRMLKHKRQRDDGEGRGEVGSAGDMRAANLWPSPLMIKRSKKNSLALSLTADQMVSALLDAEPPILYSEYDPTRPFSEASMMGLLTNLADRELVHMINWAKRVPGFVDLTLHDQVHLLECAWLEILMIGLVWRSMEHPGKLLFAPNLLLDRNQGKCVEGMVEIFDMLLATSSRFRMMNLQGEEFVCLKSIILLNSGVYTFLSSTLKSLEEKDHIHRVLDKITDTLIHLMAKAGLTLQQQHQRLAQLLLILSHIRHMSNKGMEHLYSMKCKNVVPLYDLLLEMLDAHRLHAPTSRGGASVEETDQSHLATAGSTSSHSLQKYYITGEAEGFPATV

[17] = biological target: Estrogen receptor (Homo sapiens) (UniProt P03372); experiment: qHTS assay to identify small molecule agonists of the estrogen receptor alpha (ER-alpha) signaling pathway using the BG1 cell line (AID 743079); also: nearly all actives have a fitted effect of over 20% in size
[18] = qHTS assay to identify small molecule antagonists of the estrogen receptor alpha (ER-alpha) signaling pathway using the BG1 cell line (AID 743080; calls by dose curve;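 also: BG1 cells stimulated with 17beta-estradiol alongside compound; series mostly up to about 70 µM; nearly all actives have a fitted effect of over 25% in size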)
Procedure, shortened: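 BG1-Luc-4E2 cells (endogenous full-length ER-alpha, stable 4×ERE-luciferase) were starved 5 days in phenol-red-free medium with 10% charcoal-stripped FBS, plated 24 h, then given compound plus 17beta-estradiol for 21.5 h at 37 C; ONE-Glo luminescence read after 30 min.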

[19] = biological target: Peroxisome proliferator-activated receptor gamma (Homo sapiens) (UniProt P37231); experiment: qHTS assay to identify small molecule agonists of the peroxisome proliferator-activated receptor gamma (PPARg) signaling pathway (AID 743094; active = well fitted activation curve with a large enough effect in the signal ratio in the repeat runs, not every such curve was filed as active; the % refers to the signal ratio)
Sequence of Peroxisome proliferator-activated receptor gamma (Homo sapiens) (P37231 whole entry, looked up): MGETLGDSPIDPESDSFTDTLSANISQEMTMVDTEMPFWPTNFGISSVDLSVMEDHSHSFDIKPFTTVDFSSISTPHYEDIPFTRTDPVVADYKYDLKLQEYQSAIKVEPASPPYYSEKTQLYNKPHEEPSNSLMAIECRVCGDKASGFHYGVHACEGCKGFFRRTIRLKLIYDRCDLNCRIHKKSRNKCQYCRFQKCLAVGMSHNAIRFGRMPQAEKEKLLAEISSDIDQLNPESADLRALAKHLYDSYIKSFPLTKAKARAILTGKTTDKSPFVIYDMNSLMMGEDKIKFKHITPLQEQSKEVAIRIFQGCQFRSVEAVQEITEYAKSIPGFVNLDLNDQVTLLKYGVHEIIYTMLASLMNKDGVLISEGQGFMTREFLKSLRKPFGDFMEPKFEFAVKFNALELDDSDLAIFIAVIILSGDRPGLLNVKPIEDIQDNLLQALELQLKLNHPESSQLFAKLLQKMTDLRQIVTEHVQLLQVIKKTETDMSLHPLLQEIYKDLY
Procedure, shortened: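 GeneBLAzer PPARg UAS-bla HEK293H cells were plated, rested 5 h, then exposed to compounds for 17 h at 37C. Beta-lactamase activity was read by LiveBLAzer B/G FRET substrate fluorescence after 1 h at room temperature.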

[20] = biological target: Nuclear receptor subfamily 1 group I member 2 (Homo sapiens) (UniProt O75469); experiment: CYP3A4 induction through human pregnane X receptor (PXR) by small molecules, qHTS assay (AID 1346984); also: nearly all actives have a fitted effect of over 40% in size; also: potency is read from the fitted curve at half-maximal effect
Procedure, shortened: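 DPX-2 HepG2 cells carrying a PXR response element and CYP3A4-promoter luciferase construct, treated with compounds 24 hr at 37C. Then P450-Glo CYP3A4 Luciferin-IPA substrate (3uM final) for 3 hr at 37C, One-Glo added, luminescence read.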

Measured: Potency

CC(=O)O[C@H]1C[C@H](O[C@H]2[C@@H](O)C[C@H](O[C@H]3[C@@H](O)C[C@H](O[C@H]4CC[C@@]5(C)[C@H](CC[C@@H]6[C@@H]5C[C@@H](O)[C@]5(C)[C@@H](C7=CC(=O)OC7)CC[C@]65O)C4)O[C@@H]3C)O[C@@H]2C)O[C@H](C)[C@H]1O[C@@H]1O[C@H](CO)[C@@H](O)[C@H](O)[C@H]1O
inactive: [2] | [3] | [4] | [5] | [10] | [11] | [12] | [13]
active: [1] 0.75 µM | [6] 674 nM | [7] 750 nM | [8] 750 nM | [9] 75.6 nM

C[C@H]1CC[C@]2(NC1)O[C@H]1C[C@H]3[C@@H]4CC[C@H]5C[C@@H](O)CC[C@]5(C)[C@H]4CC[C@]3(C)[C@H]1[C@@H]2C
not listed: [1] | [5] | [10] | [11]
inactive: all other assays above

F/C(COc1ccc2c(c1)[nH]c1ccccc12)=C1/CN2CCC1CC2
active: [7] 5960 nM | [8] 8410 nM | [10] 7.5 µM | [13] 21.1 µM
not listed: [1] | [11] | [12] | [15] | [18] | [19]
inactive: all other assays above

C[C@@H]([C@H](O)c1ccccc1)N(C)C
not listed: [1] | [4] | [6] | [8]
inactive: all other assays above

C=CCN1CC[C@]23c4c5ccc(O)c4O[C@H]2[C@@H](O)C=C[C@H]3[C@H]1C5
not listed: [4] | [5] | [9] | [11] | [16] | [17] | [18]
inactive: all other assays above

Cc1nnc2n1-c1ccc(Cl)cc1C(c1ccccc1Cl)=NC2
not listed: [14] | [16] | [17] | [18] | [19]
inactive: all other assays above

O=[N+]([O-])c1cc(I)c(O)c(I)c1
active: [1] 13.3 µM | [10] 26.6 µM | [11] 21.1 µM
inactive: [2] | [3] | [5] | [9] | [14] | [13] | [20]

C[C@@H](Cc1ccccc1)NCCC(c1ccccc1)c1ccccc1
active: [7] 3590 nM | [8] 5070 nM | [10] 11.4 µM | [20] 12.6 µM
inactive: [3] | [4] | [6] | [9] | [15] | [16] | [17] | [18]

OC[C@@H](O)[C@H]1O[C@@H]2O[C@@H](C(Cl)(Cl)Cl)O[C@@H]2[C@H]1O
inactive: all assays above

O=C(CS(=O)C(c1ccccc1)c1ccccc1)NO (stereo not given)
not listed: [2] | [4] | [9] | [13] | [14]
inactive: all other assays above

C/C(=C\c1csc(C)n1)[C@@H]1C[C@@H]2O[C@]2(C)CCC[C@H](C)[C@H](O)[C@@H](C)C(=O)C(C)(C)[C@@H](O)CC(=O)O1
inactive: [2] | [3] | [4] | [5] | [12] | [17] | [13] | [19] | [20]
active: [7] 1.9 nM | [8] 2.4 nM | [10] 0.0038 µM

Cc1cccc(C(C)c2cnc[nH]2)c1C (stereo not given)
inactive: [1] | [2] | [3] | [5] | [6] | [9] | [11] | [12] | [15] | [13] | [20]

NCC(O)c1cccc(O)c1 (stereo not given)
not listed: [2] | [11]
inactive: all other assays above
